# Assay outcomes from PubChem.
# Most compounds without a hit are left out; they make up all but 2% or so of the library.
# DAGLB inh: DAGLB lipase inhibitors, primary screen, biochemical, fluorescence, HTS; HEK293T DAGLB membrane lysate, EnzChek fluorogenic substrate; inhibition, % at 5.17 µM; actives 0.059% (n = 340,000); in the data active means inhibition above about 34%;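 further: 0% = enzyme with vehicle and 100% = wells lacking enzyme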
# ARNT-TACC3 inh: disruptors of ARNT/TACC3 protein interaction, primary screen, biochemical, AlphaScreen, single concentration; AlphaScreen His-ARNT PAS-B/GST-TACC3 binding, luminescence; TACC3 fragment carries E629A point mutation; inhibition, % at 9.99 µM; actives 0.66% (n = 390,000); Transforming acidic coiled-coil-containing protein 3 (Homo sapiens), Q9Y6A5; AID 623870, 2012;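 active means mean inhibition of replicates at least 50% and at least half of replicates each reaching 50%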;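 further: 0% = complete ARNT plus TACC3 wells and 100% = ARNT alone without TACC3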
# sPLA2-III inh: human group III sPLA2 inhibitors, primary screen, biochemical, QFRET, BODIPY PC-A2 liposome substrate | Group 3 secretory phospholipase A2 (Homo sapiens), Q9NZ20 | QFRET BODIPY PC-A2 liposome hydrolysis, fluorescence | inhibition, % at 12.2 µM | actives 0.56% (n = 370,000);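 active means inhibition above mean plus 3 SD of compounds lying within the high and low control bounds, cut at about 19% in these data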;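 further: 0% = median of test compound wells and 100% = no enzyme DMSO wells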
# Target sequence (Q9NZ20 whole entry, looked up): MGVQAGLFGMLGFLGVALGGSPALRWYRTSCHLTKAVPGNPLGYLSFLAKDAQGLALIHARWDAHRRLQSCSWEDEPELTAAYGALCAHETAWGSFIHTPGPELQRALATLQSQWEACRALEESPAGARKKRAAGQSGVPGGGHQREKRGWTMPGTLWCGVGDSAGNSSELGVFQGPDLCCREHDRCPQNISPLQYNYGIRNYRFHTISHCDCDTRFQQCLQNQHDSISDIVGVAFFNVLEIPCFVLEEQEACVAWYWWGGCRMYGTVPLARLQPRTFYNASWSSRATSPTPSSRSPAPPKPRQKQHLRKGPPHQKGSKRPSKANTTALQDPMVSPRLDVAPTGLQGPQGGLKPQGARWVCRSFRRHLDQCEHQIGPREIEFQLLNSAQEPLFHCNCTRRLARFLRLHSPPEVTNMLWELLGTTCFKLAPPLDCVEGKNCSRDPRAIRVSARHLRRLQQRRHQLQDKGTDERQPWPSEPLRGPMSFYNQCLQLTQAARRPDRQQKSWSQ
# Neddylation inh: inhibitors of cullin neddylation, primary screen, biochemical, TR-FRET, uHTS, NAE and Ubc12; actives 0.58% (n = 360,000); inhibition, % at 25 µM; NEDD8-conjugating enzyme Ubc12 (Homo sapiens) + NEDD8-activating enzyme E1 regulatory …; in the data active means inhibition above about 36%
# NadD inh: inhibitors of S. aureus NadD, primary screen, biochemical, colorimetric, uHTS; Nicotinate-nucleotide adenylyltransferase NadD (Staphylococcus aureus N315); purified NadD enzyme, colorimetric absorbance read-out; inhibition, % at 20 µM; actives 0.78% (n = 360,000); AID 602399, 2012; in the data active means inhibition above about 26%
# NadD conf: inhibitors of S. aureus NadD, confirmation, biochemical, colorimetric, single concentration. shares compounds with NadD inh. purified S. aureus NadD, colorimetric enzyme assay. inhibition, % at 20 µM. actives 13% (n = 2,000). AID 624309, 2012; in the data active means inhibition mostly above about 42%, no sharp cut-off; inactive means mostly below about 42%
# Active calls of the source: *; / = no result given.
SMILES,DAGLB inh,ARNT-TACC3 inh,sPLA2-III inh,Neddylation inh,NadD inh,NadD conf
Cc1cc2[nH]c(=O)c(=O)[nH]c2cc1S(=O)(=O)N1CCN(c2cccc(C(F)(F)F)c2)CC1,-1,/,15,11,31*,50*
CCOC(=O)c1cc2c(=O)n3ccccc3nc2n(Cc2ccco2)c1=NC(=O)c1ccc(OC)cc1,2,6,-3,/,32*,7
O=C(Nc1cc(Br)ccc1O)c1cc(-c2ccco2)on1,-5,-3,10,11,29*,11
COc1ccc2oc(C(=O)NCC3CCCO3)c(C)c2c1 (configuration not stated),-3,-6,0,/,-4,/
COc1cccc2cc(C(=O)NCCc3ccccc3)oc12,-6,-3,-3,36,-5,/
CC(C)c1ccc(NC(=O)Nc2cc3sccc3n2C)cc1,3,-1,0,-8,42*,27
COc1cc(C2C3=C(CC(C)(C)CC3=O)Nc3c2c(=O)[nH]c(=O)n3Cc2ccccc2)ccc1O (configuration not stated),2,-9,-33,33,2,/
COc1ccc(-c2nn(-c3ccccc3)cc2C(=O)N/N=C/c2ccc([N+](=O)[O-])o2)cc1,2,-5,-1,11,31*,7
CC=Cc1ccc2n(c1=O)C[C@@H]1[C@@H](CO)[C@H](C(=O)NCC)[C@H]2N1Cc1nccs1 (mixture of isomers),/,-9,/,/,/,/
CO[C@H]1CN(C)C(=O)c2ccc(NC(=O)c3cnccn3)cc2OC[C@H](C)NC[C@H]1C,/,4,/,/,/,/
COc1ccc(NC(=S)NC(NC(=O)c2ccc(Cl)cc2Cl)C(Cl)(Cl)Cl)c([N+](=O)[O-])c1 (configuration not stated),0,-1,3,-22,7,/
Cc1cccc(C2(c3cccc(C)c3)CC2C(=O)Nc2ccc([N+](=O)[O-])cc2O)c1 (configuration not stated),-2,-12,-23,-6,30*,50*
COc1ccc(CC(N)c2csc(NC(=O)c3cc(C(C)(C)C)oc3C)n2)cc1 (configuration not stated),/,/,8,-10,33*,-5
CCc1nnc(NC(=O)c2ccc(Cl)c(S(=O)(=O)N3CCc4ccccc43)c2)s1,3,1,-23,-1,27,/
Cc1ccc(S(=O)(=O)N[C@@H]2C=C[C@H](CC(=O)NCc3ccccc3F)O[C@H]2CO)cc1,/,16,/,/,/,/
CCS(=O)(=O)NCC[C@H]1CC[C@H](NC(=O)Cc2ccccn2)[C@@H](CO)O1,/,-8,/,/,/,/
C[C@@H]1CN([C@@H](C)CO)C(=O)c2cc(C#CCN(C)C)cnc2O[C@H]1CN(C)C(=O)c1cccnc1,/,-4,/,/,/,/
Cc1ccccc1-c1nc(-c2ccc(NC(=O)c3cccs3)cc2)no1,-1,-10,2,11,-15,/
COCCCNCCCOc1ccc(C(C)(C)c2ccccc2)cc1,0,-3,18,0,-6,/
Cc1cc(C(=O)N/N=C/c2cc(Br)cc(Br)c2OC(=O)c2cccc(F)c2)n[nH]1,2,-12,6,24,32*,13
C[C@H](CO)N1C[C@H](C)[C@@H](CN(C)Cc2ccncc2)OCCCC[C@H](C)Oc2ccc(NC(=O)CCCN(C)C)cc2C1=O,/,-6,15,5,54*,27
